Reference: PubChem BioAssay AID1159580 (chemical genetic matrix, 2015)
Screen size: about 5,500 compounds; about 2,000 (36%) were called active. Not shown: some 18% with an inconclusive outcome. Rule as the data show it: active = normalized growth mostly below about 0.91 (no sharp cut-off); inconclusive = no clear call, values can overlap the other calls; inactive = mostly above about 0.92. This is one part of the list.

Experiment: chemical genetic growth profiling, strain panel (AID 1159580);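 also: tested at 20 µM; growth read once vehicle control cultures reached saturation at 30 °C; 1 = growth at the plate median or of vehicle wells; lower values mean less growth of the strain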
Conditions: growth OD

Measured: normalized growth

Nc1ccc(C(=O)O)cc1
inactive: S. cerevisiae deletion strains, locus YJR066W, strain TOR1, stronger effect = lower value 0.968 | S. cerevisiae deletion strains, locus YJR075W, strain HOC1, stronger effect = lower value 1.01 | S. cerevisiae deletion strains, locus YKL009W, strain mrt4, stronger effect = lower value 1.02 | S. cerevisiae deletion strains, locus YKL068W, stronger effect = lower value 0.993 | S. cerevisiae deletion strains, locus YKL085W, strain MDH1 (second series), stronger effect = lower value 0.998 | S. cerevisiae deletion strains, locus YKL085W, strain MDH1, stronger effect = lower value 0.998 | S. cerevisiae deletion strains, locus YKL160W, strain elf1, stronger effect = lower value 1.03 | S. cerevisiae deletion strains, locus YKL190W, strain CNB1, stronger effect = lower value 0.996 | S. cerevisiae deletion strains, locus YKR001C, strain vps1, stronger effect = lower value 1.01 | S. cerevisiae deletion strains, locus YKR026C, strain gcn3, stronger effect = lower value 1.04 | S. cerevisiae deletion strains, locus YKR091W, strain srl3, stronger effect = lower value 1.02 | S. cerevisiae deletion strains, locus YLL001W, strain dnm1, stronger effect = lower value 1.03 | S. cerevisiae deletion strains, locus YLL026W, stronger effect = lower value 1.04 | S. cerevisiae deletion strains, locus YLL041C, strain sdh2, stronger effect = lower value 1.02 | S. cerevisiae deletion strains, locus YLR027C, strain aat2, stronger effect = lower value 1.02 | S. cerevisiae deletion strains, locus YLR039C, strain RIC1, stronger effect = lower value 0.996 | S. cerevisiae deletion strains, locus YLR058C, strain SHM2, stronger effect = lower value 1.01 | S. cerevisiae deletion strains, locus YLR102C, strain apc9, stronger effect = lower value 1.01 | S. cerevisiae deletion strains, locus YLR113W, strain HOG1, stronger effect = lower value 1.01 | S. cerevisiae deletion strains, locus YLR221C, strain rsa3, stronger effect = lower value 1.02 | S. cerevisiae deletion strains, locus YLR258W, strain gsy2, stronger effect = lower value 1.01 | S. cerevisiae deletion strains, locus YLR262C, strain YPT6 (second series), stronger effect = lower value 1.02 | S. cerevisiae deletion strains, locus YLR262C, strain YPT6, stronger effect = lower value 1.07 | S. cerevisiae deletion strains, locus YLR268W, strain sec22, stronger effect = lower value 1.02 | S. cerevisiae deletion strains, locus YLR320W, strain mms22, stronger effect = lower value 1.01 | S. cerevisiae deletion strains, locus YLR330W, strain CHS5, stronger effect = lower value 1.01 | S. cerevisiae deletion strains, locus YLR342W, strain FKS1 (second series), stronger effect = lower value 1.02 | S. cerevisiae deletion strains, locus YLR342W, strain FKS1, stronger effect = lower value 1.05 | S. cerevisiae deletion strains, locus YLR357W, strain rsc2, stronger effect = lower value 1.03 | S. cerevisiae deletion strains, locus YLR370C, strain arc18, stronger effect = lower value 1.02 | S. cerevisiae deletion strains, locus YLR371W, strain rom2, stronger effect = lower value 1.01 | S. cerevisiae deletion strains, locus YLR384C, strain iki3, stronger effect = lower value 1.01 | S. cerevisiae deletion strains, locus YLR418C, strain cdc73, stronger effect = lower value 1.03 | S. cerevisiae deletion strains, locus YML016C, strain PPZ1, stronger effect = lower value 1.01 | S. cerevisiae deletion strains, locus YML032C, strain rad52, stronger effect = lower value 1.01 | S. cerevisiae deletion strains, locus YML120C, strain ndi1, stronger effect = lower value 1.04 | S. cerevisiae deletion strains, locus YML124C, strain tub3, stronger effect = lower value 1.01 | S. cerevisiae deletion strains, locus YMR058W, strain fet3, stronger effect = lower value 1.04 | S. cerevisiae deletion strains, locus YMR078C, strain ctf18, stronger effect = lower value 1.02 | S. cerevisiae deletion strains, locus YMR125W, strain sto1, stronger effect = lower value 1.01 | S. cerevisiae deletion strains, locus YMR129W, stronger effect = lower value 1.03 | S. cerevisiae deletion strains, locus YMR205C, strain PFK2, stronger effect = lower value 1.03 | S. cerevisiae deletion strains, locus YMR223W, strain ubp8, stronger effect = lower value 1.01 | S. cerevisiae deletion strains, locus YMR231W, strain pep5, stronger effect = lower value 1.02 | S. cerevisiae deletion strains, locus YMR263W, strain SAP30, stronger effect = lower value 1 | S. cerevisiae deletion strains, locus YMR307W, strain GAS1, stronger effect = lower value 1.05 | S. cerevisiae deletion strains, locus YNL067W, strain RPL9B, stronger effect = lower value 1 | S. cerevisiae deletion strains, locus YNL071W, strain lat1, stronger effect = lower value 1.01 | S. cerevisiae deletion strains, locus YNL183C, strain NPR1, stronger effect = lower value 0.953 | S. cerevisiae deletion strains, locus YNL209W, strain ssb2, stronger effect = lower value 1.02 | S. cerevisiae deletion strains, locus YNL233W, strain BNI4, stronger effect = lower value 1.01 | S. cerevisiae deletion strains, locus YNL248C, strain rpa49, stronger effect = lower value 1.05 | S. cerevisiae deletion strains, locus YNL250W, strain rad50, stronger effect = lower value 1.01 | S. cerevisiae deletion strains, locus YNL271C, strain bni1, stronger effect = lower value 1.03 | S. cerevisiae deletion strains, locus YNL298W, strain CLA4, stronger effect = lower value 1.01 | S. cerevisiae deletion strains, locus YNL307C, strain MCK1, stronger effect = lower value 1.01 | S. cerevisiae deletion strains, locus YNL322C, strain KRE1 (second series), stronger effect = lower value 1.01 | S. cerevisiae deletion strains, locus YNR049C, strain mso1, stronger effect = lower value 1.02 | S. cerevisiae deletion strains, locus YNR052C, strain pop2, stronger effect = lower value 1 | S. cerevisiae deletion strains, locus YOL006C, strain TOP1, stronger effect = lower value 1.06 | S. cerevisiae deletion strains, locus YOL012C, strain htz1 2.07 | S. cerevisiae deletion strains, locus YOL147C, strain pex11, stronger effect = lower value 1.01 | S. cerevisiae deletion strains, locus YOR001W, strain rrp6, stronger effect = lower value 1.05 | S. cerevisiae deletion strains, locus YOR061W, strain CKA2, stronger effect = lower value 1.01 | S. cerevisiae deletion strains, locus YOR069W, strain VPS5, stronger effect = lower value 1.01 | S. cerevisiae deletion strains, locus YOR070C, strain gyp1, stronger effect = lower value 1.01 | S. cerevisiae deletion strains, locus YOR080W, strain dia2, stronger effect = lower value 1.04 | S. cerevisiae deletion strains, locus YOR083W, strain WHI5, stronger effect = lower value 1.05 | S. cerevisiae deletion strains, locus YOR106W, strain vam3, stronger effect = lower value 1.04 | S. cerevisiae deletion strains, locus YOR136W, strain idh2, stronger effect = lower value 1.02 | S. cerevisiae deletion strains, locus YOR144C, strain elg1, stronger effect = lower value 1.01 | S. cerevisiae deletion strains, locus YOR184W, strain ser1, stronger effect = lower value 1.02 | S. cerevisiae deletion strains, locus YOR231W, strain MKK1, stronger effect = lower value 1.01 | S. cerevisiae deletion strains, locus YOR265W, strain rbl2, stronger effect = lower value 1.01 | S. cerevisiae deletion strains, locus YOR270C, strain vph1, stronger effect = lower value 1.07 | S. cerevisiae deletion strains, locus YOR290C, strain snf2, stronger effect = lower value 1.01 | S. cerevisiae deletion strains, locus YOR316C, strain cot1, stronger effect = lower value 1.01 | S. cerevisiae deletion strains, locus YPL051W, strain arl3, stronger effect = lower value 1.04 | S. cerevisiae deletion strains, locus YPL078C, strain atp4, stronger effect = lower value 1.05 | S. cerevisiae deletion strains, locus YPL106C, strain sse1, stronger effect = lower value 1.03 | S. cerevisiae deletion strains, locus YPL240C, strain hsp82, stronger effect = lower value 1.01 | S. cerevisiae deletion strains, locus YPL256C, strain CLN2, stronger effect = lower value 1.02 | S. cerevisiae deletion strains, locus YPR119W, strain clb2, stronger effect = lower value 1 | S. cerevisiae deletion strains, locus YPR141C, strain kar3, stronger effect = lower value 1.01 | S. cerevisiae deletion strains, locus YPR163C, strain tif3, stronger effect = lower value 1.02 | S. cerevisiae deletion strains, locus YPR167C, strain met16, stronger effect = lower value 1.02 | S. cerevisiae deletion strains, strain wtn01, stronger effect = lower value 1.02 | S. cerevisiae strains, strain wild type, stronger effect = lower value 1
